Reference: PubChem BioAssay AID1159580 (chemical genetic matrix, 2015)
Values joined by “and” are separate entries in the source; they are usually repeats but may differ in a detail not shown here. Identical values can stand only once. Screen size: about 5,500 compounds; about 2,000 (36%) were called active. About 18% were inconclusive and are not listed. Rule as the data show it: active = normalized growth mostly below about 0.91 (no sharp cut-off); inconclusive = no clear call, values can overlap the other calls; inactive = mostly above about 0.92. The list shows a part of the results.

Assay: chemical genetic growth profiling, strain panel (AID 1159580);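 also: tested at 20 µM; growth read once vehicle control cultures reached saturation at 30 °C; 1 = growth at the plate median or of vehicle wells; lower values mean less growth of the strain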
Details: growth OD

Measured: normalized growth

CCOc1ccc(/C=C(\C)[N+](=O)[O-])cc1OC
inactive: S. cerevisiae deletion strains, locus YAR019C, strain CDC15, hits give low values 0.976 | S. cerevisiae deletion strains, locus YBL105C, strain PKC1, hits give low values 0.975 | S. cerevisiae deletion strains, locus YBR135W, strain CKS1, hits give low values 0.97 | S. cerevisiae deletion strains, locus YBR136W, strain MEC1, hits give low values 0.973 | S. cerevisiae deletion strains, locus YBR160W, strain CDC28, hits give low values 0.971 | S. cerevisiae deletion strains, locus YDL017W, strain CDC7, hits give low values 0.97 | S. cerevisiae deletion strains, locus YDL028C, strain MPS1, hits give low values 0.973 | S. cerevisiae deletion strains, locus YDL108W, strain KIN28, hits give low values 0.979 | S. cerevisiae deletion strains, locus YDL132W, strain cdc53, hits give low values 0.991 | S. cerevisiae deletion strains, locus YDR052C, strain DBF4, hits give low values 0.984 | S. cerevisiae deletion strains, locus YDR054C, strain cdc34, hits give low values 0.978 | S. cerevisiae deletion strains, locus YDR226W, strain ADK1, hits give low values 0.97 | S. cerevisiae deletion strains, locus YFL009W, strain cdc4, hits give low values 0.98 | S. cerevisiae deletion strains, locus YFL029C, strain CAK1, hits give low values 0.97 | S. cerevisiae deletion strains, locus YFR003C, strain YPI1, hits give low values 0.978 | S. cerevisiae deletion strains, locus YFR028C, strain CDC14, hits give low values 0.974 | S. cerevisiae deletion strains, locus YIL147C, strain SLN1, hits give low values 0.973 | S. cerevisiae deletion strains, locus YJL128C, strain PBS2, hits give low values 0.964 | S. cerevisiae deletion strains, locus YJR016C, strain ILV3, hits give low values 0.985 | S. cerevisiae deletion strains, locus YKL193C, strain SDS22, hits give low values 0.973 | S. cerevisiae deletion strains, locus YMR001C, strain CDC5, hits give low values 0.967 | S. cerevisiae deletion strains, locus YMR277W, strain FCP1, hits give low values 0.973 | S. cerevisiae deletion strains, locus YNL006W, strain LST8, hits give low values 0.976 | S. cerevisiae deletion strains, locus YNL161W, strain CBK1, hits give low values 0.961 | S. cerevisiae deletion strains, locus YNL207W, strain RIO2, hits give low values 0.977 | S. cerevisiae deletion strains, locus YNL222W, strain SSU72, hits give low values 0.976 | S. cerevisiae deletion strains, locus YOL078W, strain AVO1, hits give low values 0.98 | S. cerevisiae deletion strains, locus YOR329C, strain SCD5, hits give low values 0.965 | S. cerevisiae deletion strains, locus YPL209C, strain IPL1, hits give low values 0.968 | S. cerevisiae deletion strains, locus YPR025C, strain CCL1, hits give low values 0.969 | S. cerevisiae deletion strains, locus YPR106W, strain ISR1, hits give low values 0.972 | S. cerevisiae deletion strains, locus YPR111W, strain DBF20, hits give low values 0.978 | S. cerevisiae deletion strains, strain NNK1, hits give low values 0.975 | S. cerevisiae deletion strains, strain TSCII, hits give low values 0.977
active: S. cerevisiae deletion strains, locus YAL013W, strain DEP1, hits give low values 0.525 | S. cerevisiae deletion strains, locus YBR229C, strain ROT2, hits give low values 0.25 | S. cerevisiae deletion strains, locus YDL101C, strain DUN1, hits give low values 0.426 | S. cerevisiae deletion strains, locus YDL134C, strain PPH21, hits give low values 0.106 | S. cerevisiae deletion strains, locus YDL214C, strain PRR2, hits give low values 0.471 | S. cerevisiae deletion strains, locus YDR477W, strain SNF1, hits give low values 0.516 | S. cerevisiae deletion strains, locus YEL061C, strain CIN8, hits give low values 0.22 | S. cerevisiae deletion strains, locus YER123W, strain YCK3, hits give low values 0.232 | S. cerevisiae deletion strains, locus YER133W, strain GLC7, hits give low values 0.482 | S. cerevisiae deletion strains, locus YFR019W, strain FAB1, hits give low values 0.284 | S. cerevisiae deletion strains, locus YGR040W, strain KSS1, hits give low values 0.478 | S. cerevisiae deletion strains, locus YGR052W, strain FMP48, hits give low values 0.382 | S. cerevisiae deletion strains, locus YGR078C, strain PAC10, hits give low values 0.437 | S. cerevisiae deletion strains, locus YGR092W, strain DBF2, hits give low values 0.226 | S. cerevisiae deletion strains, locus YHR030C, strain SLT2, hits give low values 0.0845 and 0.197 | S. cerevisiae deletion strains, locus YHR079C, strain IRE1, hits give low values 0.313 | S. cerevisiae deletion strains, locus YHR082C, strain KSP1, hits give low values 0.429 | S. cerevisiae deletion strains, locus YHR087W, strain rtc3, hits give low values 0.401 | S. cerevisiae deletion strains, locus YHR205W, strain SCH9, hits give low values 0.57 | S. cerevisiae deletion strains, locus YJL095W, strain BCK1, hits give low values 0.269 | S. cerevisiae deletion strains, locus YJL157C, strain FAR1, hits give low values 0.46 | S. cerevisiae deletion strains, locus YJL187C, strain SWE1, hits give low values 0.434 | S. cerevisiae deletion strains, locus YJR043C, strain POL32, hits give low values 0.602 | S. cerevisiae deletion strains, locus YJR066W, strain TOR1 (second series), hits give low values 0.126 | S. cerevisiae deletion strains, locus YJR066W, strain TOR1, hits give low values 0.257 | S. cerevisiae deletion strains, locus YJR075W, strain HOC1, hits give low values 0.178 | S. cerevisiae deletion strains, locus YKL048C, strain ELM1, hits give low values 0.534 | S. cerevisiae deletion strains, locus YKL067W, strain YNK1, hits give low values 0.458 | S. cerevisiae deletion strains, locus YKL101W, strain HSL1, hits give low values 0.393 | S. cerevisiae deletion strains, locus YKL203C, strain TOR2, hits give low values 0.489 | S. cerevisiae deletion strains, locus YLR039C, strain RIC1, hits give low values 0.285 | S. cerevisiae deletion strains, locus YLR058C, strain SHM2 (second series), hits give low values 0.651 | S. cerevisiae deletion strains, locus YLR085C, strain ARP6, hits give low values 0.163 | S. cerevisiae deletion strains, locus YLR113W, strain HOG1, hits give low values 0.203 | S. cerevisiae deletion strains, locus YLR133W, strain CKI1, hits give low values 0.547 | S. cerevisiae deletion strains, locus YLR262C, strain YPT6, hits give low values 0.283 | S. cerevisiae deletion strains, locus YLR403W, strain SFP1, hits give low values 0.497 | S. cerevisiae deletion strains, locus YML070W, strain DAK1, hits give low values 0.295 | S. cerevisiae deletion strains, locus YML094W, strain GIM5, hits give low values 0.145 | S. cerevisiae deletion strains, locus YMR205C, strain PFK2 (second series), hits give low values 0.554 | S. cerevisiae deletion strains, locus YMR219W, strain ESC1, hits give low values 0.285 | S. cerevisiae deletion strains, locus YMR263W, strain SAP30, hits give low values 0.463 | S. cerevisiae deletion strains, locus YNL020C, strain ARK1, hits give low values 0.528 | S. cerevisiae deletion strains, locus YNL153C, strain GIM3, hits give low values 0.171 | S. cerevisiae deletion strains, locus YNL183C, strain NPR1, hits give low values 0.359 | S. cerevisiae deletion strains, locus YNL298W, strain CLA4 (second series), hits give low values 0.204 | S. cerevisiae deletion strains, locus YNL307C, strain MCK1 (second series), hits give low values 0.364 | S. cerevisiae deletion strains, locus YNL322C, strain KRE1, hits give low values 0.873 | S. cerevisiae deletion strains, locus YNR030W, strain Alg12, hits give low values 0.0808 | S. cerevisiae deletion strains, locus YOL006C, strain TOP1, hits give low values 0.0719 | S. cerevisiae deletion strains, locus YOL136C, strain PFK27, hits give low values 0.374 | S. cerevisiae deletion strains, locus YOR061W, strain CKA2, hits give low values 0.571 | S. cerevisiae deletion strains, locus YOR119C, strain RIO1, hits give low values 0.444 | S. cerevisiae deletion strains, locus YOR231W, strain MKK1, hits give low values 0.289 | S. cerevisiae deletion strains, locus YPL031C, strain PHO85, hits give low values 0.409 | S. cerevisiae deletion strains, locus YPL055C, strain LGE1, hits give low values 0.86 | S. cerevisiae deletion strains, locus YPL153C, strain RAD53, hits give low values 0.318 | S. cerevisiae deletion strains, locus YPL204W, strain HRR25, hits give low values 0.431 | S. cerevisiae deletion strains, locus YPL241C, strain CIN2, hits give low values 0.0938 | S. cerevisiae deletion strains, locus YPL256C, strain CLN2, hits give low values 0.266 | S. cerevisiae deletion strains, locus YPR135W, strain CTF4, hits give low values 0.233 | S. cerevisiae strains, strain wild type, hits give low values 0.0825
